Results on 36 molecules are retold here after PubChem BioAssay (NCATS).

Results filed as inconclusive are left out. Where a call stands in place of a potency, no number is given. The source made the active and inactive calls. Calls follow the shape of the dose curve; as a rule, active = well fitted inhibition curve with a large enough effect; inconclusive = small, poorly fitted or top-dose-only effect, or effect the other way; inactive = flat fitted curve, though single readings scatter.

ATP-dependent 6-phosphofructokinase (Trypanosoma brucei brucei), sequence (O15648 whole entry, looked up): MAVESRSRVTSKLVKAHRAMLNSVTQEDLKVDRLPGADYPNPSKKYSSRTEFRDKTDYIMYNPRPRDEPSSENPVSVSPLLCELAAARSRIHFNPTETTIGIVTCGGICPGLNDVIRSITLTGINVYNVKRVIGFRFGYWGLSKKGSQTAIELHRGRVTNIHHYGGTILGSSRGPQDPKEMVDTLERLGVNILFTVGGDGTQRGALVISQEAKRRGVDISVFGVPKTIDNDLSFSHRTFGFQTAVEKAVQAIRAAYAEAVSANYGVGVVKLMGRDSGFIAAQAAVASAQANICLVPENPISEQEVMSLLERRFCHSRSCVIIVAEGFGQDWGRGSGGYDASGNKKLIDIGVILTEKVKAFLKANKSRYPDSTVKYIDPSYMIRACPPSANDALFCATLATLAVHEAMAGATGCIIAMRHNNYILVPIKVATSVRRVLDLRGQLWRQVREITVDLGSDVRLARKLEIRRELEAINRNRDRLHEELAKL

The target of this test is ATP-dependent 6-phosphofructokinase (Trypanosoma brucei brucei) (UniProt O15648). The test can be described thus: qHTS Assay to Find Inhibitors of T. brucei phosphofructokinase: hit validation (AID 492961).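 Also: luminescence reports ADP formed as PFK phosphorylates fructose-6-phosphate with ATP.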 The following applies: T. brucei PFK, ADP-Glo luminescence; series mostly up to 51.4 µM. The procedure, abridged:
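Compounds titrated; %activity normalized to 0x and 1x enzyme controls, curve-fitted. Readout: ADP-Glo luminescence after 45 min room-temperature reaction of 1.25 nM PFK, 0.1 mM ATP, 0.5 mM F6P, pH 8.0.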
With `CC/C=C\C/C=C\C/C=C\C/C=C\C/C=C\C/C=C\CCC(=O)O`, the Potency entry was “inactive”.

As for `O=S(=O)(O)CCCS(=O)(=O)O`, the Potency result is “inactive”.

Consider `Nc1ncnc2c1ncn2CCOCP(=O)(O)O`, for which the Potency result was “inactive”.

Consider `O=C(O)/C=C/C(=O)Nc1ccc(S(=O)(=O)Nc2nccs2)cc1`, for which the Potency result is “inactive”.

On to `CC(C)CCC[C@@H](C)[C@H]1CC[C@H]2[C@@H]3CC[C@@H]4C[C@H](O)CC[C@]4(C)[C@H]3CC[C@]12C`, for which the Potency entry was “inactive”.

Take `[O]=[Bi][O]C(=O)[O][Bi]=[O]`: the Potency result was “inactive”.

In the case of `CC(C)(Oc1ccc(C2CCCc3ccccc32)cc1)C(=O)O` (stereo unspecified), the Potency entry was “inactive”.

As to `CNC(=O)OCc1cccc(COC(=O)NC)n1`, the Potency entry was “inactive”.

In the case of `CCN(CC)CCOc1ccccc1OC`, the Potency entry is “inactive”.

Regarding `C=CC[N+]1([C@H]2C[C@H]3[C@@H]4CC[C@H]5C[C@H](O)[C@@H](N6CCOCC6)C[C@]5(C)[C@H]4CC[C@]3(C)[C@H]2OC(C)=O)CCCC1`, the Potency entry is “inactive”.

As to `NC(=S)NS(=O)(=O)c1ccc(N)cc1`, the Potency entry is “inactive”.

Regarding `C[Se]CC[C@H](N)C(=O)O`, the Potency result was “inactive”.

Regarding `CO/N=C(/C(=O)N[C@@H]1C(=O)N2C(C(=O)O)=C(COC(N)=O)CS[C@H]12)c1ccco1`, the Potency result was “inactive”.

`CC1=CC(=C(c2ccc(N)cc2)c2ccc(N)cc2)C=CC1=N`: the Potency result was “inactive”.

Consider `CN1C(C(=O)Nc2ccccn2)C(=O)c2sc(Cl)cc2S1(=O)=O` (stereo unspecified), for which the Potency entry was “inactive”.

In the case of `NC(N)=O`, the Potency result was “inactive”.

Regarding `COC(=O)c1ccccc1O`, the Potency result was “inactive”.

For `Cc1c(Cl)cccc1Nc1ncccc1C(=O)O`, the Potency entry was “inactive”.

On to `C=CC[C@@H]1/C=C(\C)C[C@H](C)C[C@H](OC)[C@H]2O[C@@](O)(C(=O)C(=O)N3CCCC[C@H]3C(=O)O[C@H](/C(C)=C/[C@@H]3CC[C@@H](O)[C@H](OC)C3)[C@H](C)[C@@H](O)CC1=O)[C@H](C)C[C@@H]2OC`, for which the Potency entry is “inactive”.

With `C=CCOc1ccc(CC(=O)O)cc1Cl`, the Potency entry was “inactive”.

For the molecule `COc1cc(C)c(/C=C/C(C)=C/C=C/C(C)=C/C(=O)O)c(C)c1C`, the Potency result is “inactive”.

Turning to `O=P(O)(O)OC[C@H]1O[C@](O)(COP(=O)(O)O)[C@@H](O)[C@@H]1O`, the Potency result was “inactive”.

`OCC1(CO)COC(C(Cl)(Cl)Cl)OC1`: the Potency result was “inactive”.

`CS(=O)(=O)c1ccc([C@@H](O)[C@@H](COC(=O)CN)NC(=O)C(Cl)Cl)cc1`: the Potency entry is “inactive”.

Regarding `OCc1ccccc1`, the Potency result is “inactive”.

For the molecule `CC1CC(O)CC(C)(C)C1` (stereo unspecified), the Potency entry was “inactive”.

For the molecule `CC1C(=O)CC2C3(C)CCC2(C(C)C(=O)O)C(=O)C13` (stereo unspecified), the Potency result was “inactive”.

In the case of `CCOC(=O)C1=C(COCCN)NC(C)=C(C(=O)OC)C1c1ccccc1Cl` (stereo unspecified), the Potency entry is “inactive”.

For the molecule `CO/N=C(\C(=O)N[C@@H]1C(=O)N2C(C(=O)[O-])=C(C[n+]3cccc4c3CCC4)CS[C@H]12)c1csc(N)n1`, the Potency entry was “inactive”.

Regarding `O=C(O)CCC/C=C\C[C@@H]1[C@@H](/C=C/[C@@H](O)COc2cccc(Cl)c2)[C@H](O)C[C@@H]1O`, the Potency entry was “inactive”.

With `CCCCCCCCCCCCCCCCOCCOCCOCCOCCOCCOCCOCCOCCOCCOCCOCCOCCOCCOCCOCCOCCOCCOCCOCCOCCO`, the Potency result was “inactive”.

On to `CCC(=O)c1ccc2c(c1)N(CCCN1CCN(CCO)CC1)c1ccccc1S2`, for which the Potency entry was “inactive”.

Take `O=C1c2ccccc2C(=O)C1c1ccc(F)cc1`: the Potency result is “inactive”.

`Oc1ccc(Cl)c2c1CCC2`: the Potency result is “inactive”.

Take `O=C(O)CCC/C=C\C[C@@H]1[C@@H](/C=C/[C@@H](O)COc2cccc(C(F)(F)F)c2)[C@H](O)C[C@@H]1O`: the Potency entry was “inactive”.

With `CCN(CC)CCC(=O)N1c2ccccc2Sc2ccc(Cl)cc21`, the Potency entry is “inactive”.
